CD11b adhes enh – CD11b/CD18-fibrinogen binding enhancement; activation, % at 10 µM; P05107+P11215; K562 CD11b/CD18 adhesion to fibrinogen, ATPlite luminescence; 93,000 tested, 0.07% active;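 active means 10 µM primary screen giving 50% or more activity, confirmed by 40% or more on retest at that dose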
CYP2C19 act – increases human CYP2C19 enzyme activity. 96,000 tested, under 10 active. recombinant CYP2C19, luciferin-H EGE luminescence; hits give high values; 0 = fully inhibited enzyme, 1 = untreated enzyme. activation factor at 5 µM. P33261. AID 1025;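 active means activation factor of at least 2 at 5 µM in the primary screen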;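 further: 0 = wells with 2.5 mM tranylcypromine and 1 = vehicle-only wells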
Target sequence (P33261 whole entry, looked up): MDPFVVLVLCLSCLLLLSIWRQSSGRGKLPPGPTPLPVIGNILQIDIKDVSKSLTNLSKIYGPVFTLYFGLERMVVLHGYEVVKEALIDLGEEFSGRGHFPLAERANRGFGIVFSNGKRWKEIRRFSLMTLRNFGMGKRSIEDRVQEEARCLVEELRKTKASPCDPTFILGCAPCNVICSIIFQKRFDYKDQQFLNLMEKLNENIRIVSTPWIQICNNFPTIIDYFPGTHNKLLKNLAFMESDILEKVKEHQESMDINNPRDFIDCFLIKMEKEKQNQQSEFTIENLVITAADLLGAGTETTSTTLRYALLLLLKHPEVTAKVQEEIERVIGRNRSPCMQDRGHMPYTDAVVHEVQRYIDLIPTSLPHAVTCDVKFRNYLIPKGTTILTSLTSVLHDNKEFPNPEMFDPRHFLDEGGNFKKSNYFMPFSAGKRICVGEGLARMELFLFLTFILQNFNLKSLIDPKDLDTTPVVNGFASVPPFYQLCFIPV
CYP2C9 inhib – blocks human cytochrome P450 2C9; 96,000 tested, 20% active; CYP2C9 Supersomes, luciferin-H conversion, luminescence; inhibition, % at 5 µM;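 active means blocking of liver enzyme CYP2C9 beyond about 50% at 5 µM, limit read from the data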
CYP2C19 inhib – blocks human cytochrome P450 2C19. 96,000 tested, 21% active. P33261. CYP2C19 Supersomes, luciferin-H EGE luminescence, 30 min. inhibition, % at 5 µM;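 active means CYP2C19 inhibition above a set limit at 5 µM in the primary screen, cut at about 50% in these data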;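 further: plate controls were negative control wells for no effect and 2.5 mM tranylcypromine positive control for full effect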
Mac1 fbg inh – CD11b/CD18-fibrinogen binding inhibition. K562 CD11b/CD18 adhesion to fibrinogen, ATPlite luminescence; Mn2+ added to activate the integrin. inhibition, % at 10 µM. 93,000 tested, 0.54% active. AID 1497;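 active means primary inhibition of 50% or more at 10 µM, then 40% or more on retest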
CYP2C9 act – increases human cytochrome P450 2C9 activity; P11712; 96,000 tested, 1.4% active; recombinant CYP2C9, luciferin-H conversion, luminescence; hits give high values; factor 1 = untreated enzyme, 0 = blocked; AID 1024; activation factor at 5 µM;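 active means activation factor of 2 or more for CYP2C9 at a 5 µM dose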;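 further: 0 = sulfaphenazole-blocked wells and 1 = vehicle-only wells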
* = called active by the depositor. Compounds with a hit are over-represented: about 28% of the library has one in this group of screens.

For O=C(CCN1c2ccccc2Sc2ccccc21)OCC(=O)N1CCN(C(=O)c2ccco2)CC1 the results were CD11b adhes enh -3, CYP2C19 act 0.8, CYP2C9 inhib 50, CYP2C19 inhib 19, Mac1 fbg inh 7 and CYP2C9 act 0.5.
For C=CCn1c(N)c(C(=O)NCC2CCCO2)c2nc3ccccc3nc21 (stereo not drawn) the results were CD11b adhes enh -4, CYP2C19 act 0.9, CYP2C9 inhib 42, CYP2C19 inhib 11, Mac1 fbg inh 5 and CYP2C9 act 0.6.
`COc1cccc2c(=O)n(CC(=O)Nc3ccc(F)cc3F)ccc12` gave CD11b adhes enh 2, CYP2C19 act 0.4, CYP2C9 inhib 21, CYP2C19 inhib 56*, Mac1 fbg inh -18 and CYP2C9 act 0.8.
`CCOc1ccc(OCc2ccc(C(=O)NCc3ccncc3)o2)cc1` gave CD11b adhes enh -3, CYP2C19 act 0.1, CYP2C9 inhib 80*, CYP2C19 inhib 92*, Mac1 fbg inh 9 and CYP2C9 act 0.2.
Cc1c(Cl)cccc1-n1c(SCC(=O)N(C)Cc2ccccc2)nnc1-c1ccncc1 was read as CD11b adhes enh -1, CYP2C19 act 0.1, CYP2C9 inhib 83*, CYP2C19 inhib 90*, Mac1 fbg inh 0 and CYP2C9 act 0.2.
For CN(Cc1ccccc1)C(=O)c1ccccc1NC(=O)c1ccccc1 the results were CD11b adhes enh -1, CYP2C19 act 0.6, CYP2C9 inhib 14, CYP2C19 inhib 45, Mac1 fbg inh 4 and CYP2C9 act 0.9.
`Cc1ccc(C(=O)NCC(=O)OC(C)C(=O)NCCC2=CCCCC2)cc1C` (stereo not drawn) gave CD11b adhes enh 1 and Mac1 fbg inh 10.
For O=C(NCC(=O)N(Cc1ccco1)C(C(=O)NC1CCCC1)c1cccnc1)c1cccs1 (stereo not drawn) the results were CD11b adhes enh 1, CYP2C19 act 0.8, CYP2C9 inhib 86*, CYP2C19 inhib 17, Mac1 fbg inh 3 and CYP2C9 act 0.1.
CC(NC(=O)C1CCCCC1)C(=O)NC1=NCCS1 (stereo not drawn) was read as CD11b adhes enh -1, CYP2C19 act 0.9, CYP2C9 inhib -1, CYP2C19 inhib 8, Mac1 fbg inh 5 and CYP2C9 act 1.
For COc1ccc(CCn2c(C)cc3c(c2=O)C(c2ccncc2)C(C#N)=C(N)O3)cc1OC (stereo not drawn) the results were CD11b adhes enh -2, CYP2C19 act 0.2, CYP2C9 inhib 79*, CYP2C19 inhib 83*, Mac1 fbg inh 17 and CYP2C9 act 0.2.
COc1ccc(NC(=O)c2cc(=O)c3ccccc3o2)cn1 was read as CD11b adhes enh -4, CYP2C19 act 0.9, CYP2C9 inhib 2, CYP2C19 inhib 10, Mac1 fbg inh -9 and CYP2C9 act 1.
Screening CCCS(=O)(=O)N1CCC(C(=O)NCCCOCC)CC1 returned CD11b adhes enh -1, CYP2C19 act 1, CYP2C9 inhib 8, CYP2C19 inhib 1, Mac1 fbg inh -13 and CYP2C9 act 0.9.
Screening CCOc1cc2c(C#N)c(N3CCCCC3)nc(N)c2c(N)n1 returned CD11b adhes enh -6, CYP2C19 act 0.4, CYP2C9 inhib 90*, CYP2C19 inhib 62*, Mac1 fbg inh 1 and CYP2C9 act 0.1.
c1ccc(-c2csc(Nc3cccnc3)n2)nc1 was read as CD11b adhes enh -2, CYP2C19 act 0.3, CYP2C9 inhib 68*, CYP2C19 inhib 67*, Mac1 fbg inh -5 and CYP2C9 act 0.3.
Screening C=C(C)CNC(=S)NNC(=O)CCn1c2ccc(Cl)cc2c2cc(Cl)ccc21 returned CD11b adhes enh 0 and Mac1 fbg inh 21.
Screening O=C(Nc1ccccc1)c1ccc(N2CCN(c3ccccc3)CC2)c(S(=O)(=O)N2CCOCC2)c1 returned CD11b adhes enh 2, CYP2C19 act 0.4, CYP2C9 inhib 76*, CYP2C19 inhib 58*, Mac1 fbg inh 2 and CYP2C9 act 0.2.
Screening Cc1ccc(-n2nnnc2-c2cnc(N3CCCC3)nc2C(F)(F)F)cc1 returned CD11b adhes enh -4, CYP2C19 act 0.1, CYP2C9 inhib 76*, CYP2C19 inhib 87*, Mac1 fbg inh 64 and CYP2C9 act 0.2.
Screening c1ccc(-c2ccccc2-n2cnnn2)cc1 returned CD11b adhes enh -4, CYP2C19 act 0.6, CYP2C9 inhib 18, CYP2C19 inhib 43, Mac1 fbg inh -15 and CYP2C9 act 0.8.
For CC(C)=C1C2CCC1C1C(=O)N(c3nc(-c4ccccc4)c(C)s3)C(=O)C21 (stereo not drawn) the results were CD11b adhes enh -1 and Mac1 fbg inh 13.
For Cc1nnc(NC(=O)C2(c3ccccc3)CCOCC2)s1 the results were CD11b adhes enh -2, CYP2C19 act 0.5, CYP2C9 inhib 18, CYP2C19 inhib 50*, Mac1 fbg inh -33 and CYP2C9 act 0.8.
O=C(CCNS(=O)(=O)c1ccc(Br)s1)N1CCCCC1 was read as CD11b adhes enh 2, CYP2C19 act 0.3, CYP2C9 inhib -66, CYP2C19 inhib 68*, Mac1 fbg inh -1 and CYP2C9 act 1.7.
For O=C(Nc1ccc(OC(F)F)c(Cl)c1)c1cccc(OC(F)F)c1 the results were CD11b adhes enh 0, CYP2C19 act 0.1, CYP2C9 inhib 11, CYP2C19 inhib 88*, Mac1 fbg inh 39 and CYP2C9 act 0.9.
`COc1ccc(NC(=O)CSc2nnc(-c3ccoc3C)n2CCc2ccccc2)cc1` gave CD11b adhes enh 0, CYP2C19 act 0.1, CYP2C9 inhib 89*, CYP2C19 inhib 88*, Mac1 fbg inh -12 and CYP2C9 act 0.1.
CC(C)C1N=C2c3ccccc3N=C(SCC#N)N2C1=O (stereo not drawn) was read as CD11b adhes enh -1, CYP2C19 act 1, CYP2C9 inhib -4, CYP2C19 inhib -2, Mac1 fbg inh -17 and CYP2C9 act 1.
O=C(NCCc1ccccc1)C1CC(c2ccccc2O)=NO1 (stereo not drawn) was read as CD11b adhes enh -5, CYP2C19 act 0.1, CYP2C9 inhib 33, CYP2C19 inhib 87*, Mac1 fbg inh -1 and CYP2C9 act 0.7.
For O=c1c2ccccc2c(C=NCCc2ccccc2)c(O)n1Cc1ccccc1 the results were CD11b adhes enh 1, CYP2C19 act 0.5, CYP2C9 inhib 77*, CYP2C19 inhib 48, Mac1 fbg inh 13 and CYP2C9 act 0.2.
Screening CN(C)CCN(Cc1ccccc1)c1ccnc(N(C)C)c1C#N returned CD11b adhes enh 2, CYP2C19 act 1, CYP2C9 inhib 2, CYP2C19 inhib -3, Mac1 fbg inh -6 and CYP2C9 act 1.
`CCCNC(=O)c1ccccc1NC(=O)CN(c1ccccc1OCC)S(C)(=O)=O` gave CD11b adhes enh -1, CYP2C19 act 0.8, CYP2C9 inhib 58*, CYP2C19 inhib 17, Mac1 fbg inh 10 and CYP2C9 act 0.4.
Screening Cc1ccc(-n2c(O)c(C=NC3CCS(=O)(=O)C3)c3ccccc3c2=O)cc1 (stereo not drawn) returned CYP2C19 act 0.9, CYP2C9 inhib 8, CYP2C19 inhib 6 and CYP2C9 act 0.9.

Compound activity as filed in PubChem.
